Experimental data as given in ChEMBL document CHEMBL3988442, “University of Dundee, Small-Polar-MMV Screening Library” (2021).

Target: AMP-activated protein kinase, AMPK (Homo sapiens) (UniProt P54646+O43741+P54619+Q9UGJ0+Q9Y478+Q13131+Q9UGI9)
Test: AMP-dependent Kinase enzyme assay. An in vitro enzyme assay that detects ADP turnover that is directly proportional to AMPK activity. This uses naive AMPK that is activated during the assay with MK-8722
Format: functional
Set-up: scale not given: direction of the effect not stated beside the values
Details: 30 µM

| SMILES | Percent Effect [%] |
| --- | --- |
| Cc1ccc(CCCC(=O)N2CC(=O)Nc3cccnc32)s1 | 2.25 |
| O=C(COc1ccc(-n2cccn2)nn1)NC1CCCCC1 | -0.431 |
| COc1ccc(C)nc1NC(=O)Cc1c(C)nn(C)c1C | 2.12 |
| CN(Cc1ccc(-n2cccn2)cc1)C[C@@H]1CCCN2CCCC[C@H]12 | 5.54 |
| CC1CN(C)CCN1C(=O)c1cccn1Cc1cccs1 (centres undefined) | 3.93 |
| Cc1cc(C)c(C(=O)N2CCC3(CCCNC3)C2)cc1C (centres undefined) | 7.09 |
| c1ccc(-c2cc(CN3CCCCCC3c3ccco3)on2)nc1 (centres undefined) | 8.41 |
| CCN(CC1=CCN(C)CC1)C(=O)CCOC | -8.72 |
| COCCN1C[C@H]2CC[C@@H]1CN(C(=O)CCc1c(C)nn(C)c1C)C2 | -4.69 |
